Source: ChEMBL document CHEMBL2218924, “A broad activity screen in support of a chemogenomic map for kinase signalling research and drug discovery” (Biochem J, 2013)

Tests used:
[1] = biological target: Serine/threonine-protein kinase MRCK beta (Homo sapiens) (UniProt Q9Y5S2); settings: at 1 µM
[2] = biological target: Serine/threonine-protein kinase MRCK beta (Homo sapiens) (UniProt Q9Y5S2); settings: at 10 µM
[3] = biological target: Ribosomal protein S6 kinase alpha-5 (Homo sapiens) (UniProt O75582); settings: at 1 µM
[4] = biological target: Ribosomal protein S6 kinase alpha-5 (Homo sapiens) (UniProt O75582); settings: at 10 µM
[5] = biological target: Ribosomal protein S6 kinase alpha-4 (Homo sapiens) (UniProt O75676); settings: at 1 µM
[6] = biological target: Ribosomal protein S6 kinase alpha-4 (Homo sapiens) (UniProt O75676); settings: at 10 µM
[7] = biological target: SRSF protein kinase 3 (Homo sapiens) (UniProt Q9UPE1); settings: at 1 µM
[8] = biological target: SRSF protein kinase 3 (Homo sapiens) (UniProt Q9UPE1); settings: at 10 µM
[9] = biological target: T1, Serine/threonine-protein kinase 4 (Homo sapiens) (UniProt Q13043); settings: at 1 µM
T1 sequence (whole entry): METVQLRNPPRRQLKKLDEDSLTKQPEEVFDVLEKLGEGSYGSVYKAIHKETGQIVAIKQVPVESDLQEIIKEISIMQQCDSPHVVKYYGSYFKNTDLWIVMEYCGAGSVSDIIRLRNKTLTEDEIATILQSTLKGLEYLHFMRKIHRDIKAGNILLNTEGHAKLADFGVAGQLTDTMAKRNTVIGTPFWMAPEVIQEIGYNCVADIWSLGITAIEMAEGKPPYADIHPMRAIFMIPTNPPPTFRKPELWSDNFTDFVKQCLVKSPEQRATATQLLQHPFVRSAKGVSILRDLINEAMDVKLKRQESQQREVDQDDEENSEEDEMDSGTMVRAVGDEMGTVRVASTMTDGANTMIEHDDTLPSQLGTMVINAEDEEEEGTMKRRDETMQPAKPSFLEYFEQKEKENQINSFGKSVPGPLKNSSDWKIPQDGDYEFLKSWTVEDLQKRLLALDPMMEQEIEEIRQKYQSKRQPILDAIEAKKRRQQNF

[10] = biological target: T1, Serine/threonine-protein kinase 4 (Homo sapiens); settings: at 10 µM
[11] = biological target: T2, Serine/threonine-protein kinase 3 (Homo sapiens) (UniProt Q13188); settings: at 1 µM
T2 sequence (whole entry): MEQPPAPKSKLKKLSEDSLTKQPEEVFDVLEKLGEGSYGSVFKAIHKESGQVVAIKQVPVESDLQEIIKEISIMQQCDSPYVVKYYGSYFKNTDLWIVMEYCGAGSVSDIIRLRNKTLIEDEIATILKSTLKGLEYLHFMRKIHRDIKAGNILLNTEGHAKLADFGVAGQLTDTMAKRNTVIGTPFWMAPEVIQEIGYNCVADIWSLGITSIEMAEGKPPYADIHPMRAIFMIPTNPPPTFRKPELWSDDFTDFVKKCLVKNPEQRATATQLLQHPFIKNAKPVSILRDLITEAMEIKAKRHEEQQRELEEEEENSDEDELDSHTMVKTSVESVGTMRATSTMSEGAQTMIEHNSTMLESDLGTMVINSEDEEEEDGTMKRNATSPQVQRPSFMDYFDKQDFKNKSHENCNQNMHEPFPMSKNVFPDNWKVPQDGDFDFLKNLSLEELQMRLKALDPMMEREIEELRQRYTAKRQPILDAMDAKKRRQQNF

[12] = biological target: T2, Serine/threonine-protein kinase 3 (Homo sapiens); settings: at 10 µM
[13] = biological target: Serine/threonine-protein kinase 24 (Homo sapiens) (UniProt Q9Y6E0); settings: at 1 µM
[14] = biological target: Serine/threonine-protein kinase 24 (Homo sapiens) (UniProt Q9Y6E0); settings: at 10 µM
[15] = biological target: T3, Tyrosine-protein kinase Mer (Homo sapiens) (UniProt Q12866); settings: at 1 µM
T3 sequence (whole entry): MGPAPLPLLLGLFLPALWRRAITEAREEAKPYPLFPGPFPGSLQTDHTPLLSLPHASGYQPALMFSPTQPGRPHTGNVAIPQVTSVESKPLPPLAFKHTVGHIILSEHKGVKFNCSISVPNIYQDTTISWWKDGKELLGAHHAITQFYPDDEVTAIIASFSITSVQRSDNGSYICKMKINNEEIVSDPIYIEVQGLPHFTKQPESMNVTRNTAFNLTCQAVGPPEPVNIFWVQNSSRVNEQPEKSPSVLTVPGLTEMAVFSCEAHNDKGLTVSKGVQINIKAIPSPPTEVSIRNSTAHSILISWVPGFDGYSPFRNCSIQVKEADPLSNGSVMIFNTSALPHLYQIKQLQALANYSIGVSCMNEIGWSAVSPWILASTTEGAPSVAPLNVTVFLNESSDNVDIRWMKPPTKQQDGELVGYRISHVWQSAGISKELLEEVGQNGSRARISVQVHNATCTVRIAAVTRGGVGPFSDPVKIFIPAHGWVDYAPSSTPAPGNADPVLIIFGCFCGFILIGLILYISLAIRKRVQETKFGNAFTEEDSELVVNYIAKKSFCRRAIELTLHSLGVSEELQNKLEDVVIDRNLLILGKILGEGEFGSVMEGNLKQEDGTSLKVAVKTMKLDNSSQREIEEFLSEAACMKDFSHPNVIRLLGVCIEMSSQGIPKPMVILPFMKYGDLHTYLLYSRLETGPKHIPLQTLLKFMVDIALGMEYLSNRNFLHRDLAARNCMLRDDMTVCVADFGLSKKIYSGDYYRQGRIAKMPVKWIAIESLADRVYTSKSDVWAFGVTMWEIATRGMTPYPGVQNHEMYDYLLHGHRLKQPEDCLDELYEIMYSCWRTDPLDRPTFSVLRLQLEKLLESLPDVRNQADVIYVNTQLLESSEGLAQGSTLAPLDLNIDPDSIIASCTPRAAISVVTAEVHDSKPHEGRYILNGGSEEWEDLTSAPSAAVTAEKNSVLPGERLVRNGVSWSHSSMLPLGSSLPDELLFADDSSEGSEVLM

[16] = biological target: T3, Tyrosine-protein kinase Mer (Homo sapiens); settings: at 10 µM
[17] = biological target: MAP kinase-interacting serine/threonine-protein kinase 2 (Homo sapiens) (UniProt Q9HBH9); settings: at 1 µM
[18] = biological target: MAP kinase-interacting serine/threonine-protein kinase 2 (Homo sapiens) (UniProt Q9HBH9); settings: at 10 µM
[19] = biological target: Hepatocyte growth factor receptor (Homo sapiens) (UniProt P08581); settings: at 1 µM
[20] = biological target: Hepatocyte growth factor receptor (Homo sapiens) (UniProt P08581); settings: at 10 µM

Sequence of Hepatocyte growth factor receptor (Homo sapiens) (P08581 whole entry): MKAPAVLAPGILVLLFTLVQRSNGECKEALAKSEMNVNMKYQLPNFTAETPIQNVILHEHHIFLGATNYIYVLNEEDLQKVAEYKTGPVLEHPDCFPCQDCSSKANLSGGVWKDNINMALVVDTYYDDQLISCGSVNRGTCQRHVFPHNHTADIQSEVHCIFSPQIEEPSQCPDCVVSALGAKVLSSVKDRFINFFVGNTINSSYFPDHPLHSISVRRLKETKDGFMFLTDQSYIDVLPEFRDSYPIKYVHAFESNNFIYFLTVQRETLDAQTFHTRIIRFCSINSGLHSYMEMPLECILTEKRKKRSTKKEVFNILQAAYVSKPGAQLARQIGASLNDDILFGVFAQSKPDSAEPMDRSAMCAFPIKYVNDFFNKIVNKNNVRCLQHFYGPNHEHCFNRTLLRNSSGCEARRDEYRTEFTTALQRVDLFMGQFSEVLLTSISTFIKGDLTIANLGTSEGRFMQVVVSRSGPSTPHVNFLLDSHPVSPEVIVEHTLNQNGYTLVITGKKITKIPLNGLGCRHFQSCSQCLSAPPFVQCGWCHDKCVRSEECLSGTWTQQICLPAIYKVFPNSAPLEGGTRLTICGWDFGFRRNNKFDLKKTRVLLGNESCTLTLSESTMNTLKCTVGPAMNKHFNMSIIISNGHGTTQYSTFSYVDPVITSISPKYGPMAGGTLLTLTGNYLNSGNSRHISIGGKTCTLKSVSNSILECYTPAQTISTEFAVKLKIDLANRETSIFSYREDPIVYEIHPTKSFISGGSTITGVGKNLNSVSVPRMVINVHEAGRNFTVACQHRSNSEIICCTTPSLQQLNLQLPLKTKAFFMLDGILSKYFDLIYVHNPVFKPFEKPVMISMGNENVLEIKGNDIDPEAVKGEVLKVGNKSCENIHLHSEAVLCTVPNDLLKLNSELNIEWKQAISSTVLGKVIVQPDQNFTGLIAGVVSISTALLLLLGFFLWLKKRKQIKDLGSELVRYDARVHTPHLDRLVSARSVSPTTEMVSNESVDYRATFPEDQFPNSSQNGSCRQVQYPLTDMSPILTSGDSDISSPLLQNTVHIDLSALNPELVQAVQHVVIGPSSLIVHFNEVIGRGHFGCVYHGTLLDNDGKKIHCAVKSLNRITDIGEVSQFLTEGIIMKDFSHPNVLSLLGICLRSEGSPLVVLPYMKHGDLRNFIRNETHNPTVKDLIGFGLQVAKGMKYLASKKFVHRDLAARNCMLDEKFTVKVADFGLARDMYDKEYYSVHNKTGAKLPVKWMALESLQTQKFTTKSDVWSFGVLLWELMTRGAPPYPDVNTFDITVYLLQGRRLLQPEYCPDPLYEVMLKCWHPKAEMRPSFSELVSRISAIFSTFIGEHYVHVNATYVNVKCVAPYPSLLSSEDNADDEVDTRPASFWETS
Sequence of Ribosomal protein S6 kinase alpha-5 (Homo sapiens) (O75582 whole entry, looked up): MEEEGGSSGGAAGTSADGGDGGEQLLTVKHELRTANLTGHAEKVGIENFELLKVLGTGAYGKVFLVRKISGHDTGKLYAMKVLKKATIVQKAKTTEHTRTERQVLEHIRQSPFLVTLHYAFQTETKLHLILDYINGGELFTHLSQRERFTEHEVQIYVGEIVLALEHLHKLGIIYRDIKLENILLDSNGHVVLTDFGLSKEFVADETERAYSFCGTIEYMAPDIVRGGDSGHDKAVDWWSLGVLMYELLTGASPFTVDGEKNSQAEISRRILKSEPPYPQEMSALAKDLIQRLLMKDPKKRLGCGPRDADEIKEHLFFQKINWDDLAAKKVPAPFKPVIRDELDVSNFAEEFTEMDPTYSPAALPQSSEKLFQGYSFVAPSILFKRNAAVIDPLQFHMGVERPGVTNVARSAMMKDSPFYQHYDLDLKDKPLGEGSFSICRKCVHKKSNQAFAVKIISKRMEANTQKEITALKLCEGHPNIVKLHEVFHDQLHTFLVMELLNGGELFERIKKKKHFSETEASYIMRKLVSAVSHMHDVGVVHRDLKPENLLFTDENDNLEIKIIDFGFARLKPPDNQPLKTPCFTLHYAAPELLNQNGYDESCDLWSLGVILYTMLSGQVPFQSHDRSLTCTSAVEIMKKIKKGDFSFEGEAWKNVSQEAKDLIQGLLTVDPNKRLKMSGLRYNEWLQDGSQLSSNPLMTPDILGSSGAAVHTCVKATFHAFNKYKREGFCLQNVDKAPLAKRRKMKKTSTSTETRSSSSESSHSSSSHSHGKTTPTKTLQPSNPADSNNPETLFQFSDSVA
Sequence of Serine/threonine-protein kinase MRCK beta (Homo sapiens) (Q9Y5S2 whole entry): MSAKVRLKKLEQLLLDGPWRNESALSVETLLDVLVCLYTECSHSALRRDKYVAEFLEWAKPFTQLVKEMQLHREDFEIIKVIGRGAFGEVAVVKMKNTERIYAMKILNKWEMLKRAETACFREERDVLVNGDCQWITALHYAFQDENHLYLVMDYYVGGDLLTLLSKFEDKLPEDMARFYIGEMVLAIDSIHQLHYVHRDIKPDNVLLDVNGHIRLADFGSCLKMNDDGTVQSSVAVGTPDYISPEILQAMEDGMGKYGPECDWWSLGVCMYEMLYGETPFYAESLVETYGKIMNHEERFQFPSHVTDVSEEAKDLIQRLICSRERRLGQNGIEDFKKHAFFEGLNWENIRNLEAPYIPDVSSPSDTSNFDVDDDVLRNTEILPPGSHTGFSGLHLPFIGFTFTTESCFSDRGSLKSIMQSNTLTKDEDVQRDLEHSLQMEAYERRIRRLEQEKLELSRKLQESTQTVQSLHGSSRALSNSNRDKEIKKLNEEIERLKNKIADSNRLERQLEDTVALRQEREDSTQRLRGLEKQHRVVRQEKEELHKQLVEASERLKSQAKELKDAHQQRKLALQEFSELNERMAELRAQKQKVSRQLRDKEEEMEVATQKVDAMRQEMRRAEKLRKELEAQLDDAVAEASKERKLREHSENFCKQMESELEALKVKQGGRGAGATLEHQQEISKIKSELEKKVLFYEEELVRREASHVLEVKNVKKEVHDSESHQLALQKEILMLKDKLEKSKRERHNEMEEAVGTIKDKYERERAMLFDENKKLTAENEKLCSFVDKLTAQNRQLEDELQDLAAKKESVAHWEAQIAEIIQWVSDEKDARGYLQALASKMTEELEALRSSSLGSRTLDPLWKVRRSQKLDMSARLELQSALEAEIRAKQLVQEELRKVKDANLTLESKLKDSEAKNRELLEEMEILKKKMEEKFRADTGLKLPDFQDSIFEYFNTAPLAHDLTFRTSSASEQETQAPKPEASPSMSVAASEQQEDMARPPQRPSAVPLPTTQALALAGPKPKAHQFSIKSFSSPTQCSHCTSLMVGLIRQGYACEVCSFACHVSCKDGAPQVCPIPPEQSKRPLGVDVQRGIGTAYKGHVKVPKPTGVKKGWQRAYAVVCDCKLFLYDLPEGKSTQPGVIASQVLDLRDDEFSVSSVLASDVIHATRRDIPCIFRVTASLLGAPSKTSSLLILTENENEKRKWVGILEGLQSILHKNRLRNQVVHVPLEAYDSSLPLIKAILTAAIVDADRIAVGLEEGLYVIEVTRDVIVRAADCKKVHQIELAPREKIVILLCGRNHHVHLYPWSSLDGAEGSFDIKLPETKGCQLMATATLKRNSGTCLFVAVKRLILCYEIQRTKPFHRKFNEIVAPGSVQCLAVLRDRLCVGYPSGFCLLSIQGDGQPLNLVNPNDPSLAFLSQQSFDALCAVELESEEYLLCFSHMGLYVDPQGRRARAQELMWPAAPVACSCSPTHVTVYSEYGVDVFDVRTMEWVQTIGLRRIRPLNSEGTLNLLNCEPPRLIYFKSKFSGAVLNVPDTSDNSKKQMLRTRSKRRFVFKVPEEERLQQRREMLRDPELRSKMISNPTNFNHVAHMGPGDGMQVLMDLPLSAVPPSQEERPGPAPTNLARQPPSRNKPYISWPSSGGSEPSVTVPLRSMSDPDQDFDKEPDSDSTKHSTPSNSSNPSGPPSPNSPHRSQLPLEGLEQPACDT
Sequence of Serine/threonine-protein kinase 24 (Homo sapiens) (Q9Y6E0 whole entry, looked up): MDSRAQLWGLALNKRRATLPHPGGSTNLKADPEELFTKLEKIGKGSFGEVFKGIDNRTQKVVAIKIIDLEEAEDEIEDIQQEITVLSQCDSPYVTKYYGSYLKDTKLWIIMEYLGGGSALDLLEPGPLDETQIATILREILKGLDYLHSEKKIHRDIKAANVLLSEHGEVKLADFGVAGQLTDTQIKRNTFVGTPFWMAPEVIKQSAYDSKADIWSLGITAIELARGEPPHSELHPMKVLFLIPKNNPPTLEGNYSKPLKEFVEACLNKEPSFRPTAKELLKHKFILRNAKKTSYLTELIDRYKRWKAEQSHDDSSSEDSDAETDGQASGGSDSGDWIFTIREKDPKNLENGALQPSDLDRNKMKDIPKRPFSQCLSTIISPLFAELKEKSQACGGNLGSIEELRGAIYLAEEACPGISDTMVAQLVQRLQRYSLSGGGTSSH
Sequence of Ribosomal protein S6 kinase alpha-4 (Homo sapiens) (O75676 whole entry, looked up): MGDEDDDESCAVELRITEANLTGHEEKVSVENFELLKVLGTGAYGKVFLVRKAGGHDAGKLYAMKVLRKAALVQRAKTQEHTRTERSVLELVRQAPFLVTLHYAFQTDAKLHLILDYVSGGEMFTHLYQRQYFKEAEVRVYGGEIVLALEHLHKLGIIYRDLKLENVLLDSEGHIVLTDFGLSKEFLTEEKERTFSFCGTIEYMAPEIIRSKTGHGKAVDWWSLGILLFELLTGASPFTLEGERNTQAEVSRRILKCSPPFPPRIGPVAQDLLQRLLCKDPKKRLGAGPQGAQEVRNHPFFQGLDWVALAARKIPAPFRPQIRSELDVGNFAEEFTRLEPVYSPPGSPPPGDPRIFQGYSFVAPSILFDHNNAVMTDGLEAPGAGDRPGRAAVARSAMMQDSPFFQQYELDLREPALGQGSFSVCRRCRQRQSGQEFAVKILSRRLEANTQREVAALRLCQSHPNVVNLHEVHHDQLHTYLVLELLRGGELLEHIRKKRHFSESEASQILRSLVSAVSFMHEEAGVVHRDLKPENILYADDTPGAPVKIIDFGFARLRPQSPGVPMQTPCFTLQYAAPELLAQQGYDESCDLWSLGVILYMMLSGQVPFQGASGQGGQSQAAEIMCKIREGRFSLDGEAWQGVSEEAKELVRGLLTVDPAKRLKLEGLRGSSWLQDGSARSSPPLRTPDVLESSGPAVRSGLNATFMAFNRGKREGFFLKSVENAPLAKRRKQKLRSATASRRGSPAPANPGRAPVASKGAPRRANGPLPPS

Row | Compound | residual activity [1] | residual activity [2] | residual activity [3] | residual activity [4] | residual activity [5] | residual activity [6] | residual activity [7] | residual activity [8] | residual activity [9] | residual activity [10] | residual activity [11] | residual activity [12] | residual activity [13] | residual activity [14] | residual activity [15] | residual activity [16] | residual activity [17] | residual activity [18] | residual activity [19] | residual activity [20]
1 | COc1cc2ncnc(Nc3ccc(Oc4ccccc4)cc3)c2cc1OC | 99% | 114% | 137% | 129% | 89% | 135% | 105% | 81% | 99% | 93% | 96% | 80% | 111% | 124% | 53% | 38% | 52% | 16% |  | 
2 | Cc1cc(Nc2nc(-c3ccccc3)nc3ccccc23)n[nH]1 | 96% | 99% | 72% | 39% | 59% | 14% | 46% | 16% | 48% | 6% | 55% | 11% | 59% | 10% | 19% | 1% |  | 61% | 94% | 65%
3 | CCC(=O)Nc1ccc2ncnc(Nc3cccc(Br)c3)c2c1 | 89% | 77% | 113% | 112% | 94% | 116% | 94% | 84% | 91% | 95% | 121% | 91% | 69% | 69% | 108% | 86% | 30% | 9% | 99% | 100%
4 | N#Cc1cnc2cnc(NCc3cccnc3)cc2c1Nc1ccc(F)c(Cl)c1 |  |  |  |  | 5% | 2% | 119% | 99% | 93% | 91% | 42% | 4% | 27% | 15% |  |  | 98% | 79% |  | 
5 | CC(=O)c1ccc(N2CCOCC2)cc1O | 100% | 83% | 133% | 108% | 92% |  |  | 88% | 85% | 96% |  |  | 70% | 71% |  |  | 105% | 96% |  | 
6 | c1ccc(-c2n[nH]cc2-c2ccnc3ccccc23)nc1 | 96% | 87% |  |  | 89% | 108% | 109% | 94% |  |  | 88% | 88% | 66% | 65% | 98% | 85% | 109% | 98% | 108% | 90%
7 | Cc1nc2cc3nc(-c4cccs4)cnc3cc2n1C | 105% | 100% | 129% | 101% | 101% |  | 117% | 88% | 105% | 94% | 107% | 87% | 90% | 96% | 103% | 41% | 84% | 37% | 128% | 91%
